# Assay results as given in PubChem BioAssay (NCATS).
# Inconclusive results are not listed. Where a call stands in place of a potency, no number is given. Calls of active or inactive are those of the source. The call rests on the fitted dose curve; in most records, active means well fitted curve in the direction sought with a large enough effect; inconclusive means small, poorly fitted or top-dose-only effect, or another doubt; inactive means no such curve, though single readings can be large; an effect the other way counts as inactive or inconclusive.
# Key:
# UISO = experiment: qHTS assay to identify novel small-molecules to repurpose for Merkel cell carcinoma treatment (AID 1296009); conditions: MCC and control cell lines, CellTiter-Glo viability, 72 h; series mostly up to 46 µM; further: nearly all actives have a fitted effect of over 60% in size
# Summary of the method: (§1)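 Dose-response viability screen; 72 hr exposure at 37 degree celsius; CellTiter-Glo added, 10 min room temperature, luminescence read; RLUs scaled between no-cell and DMSO wells.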
# WaGa = experiment: as above; conditions: MCC and control cell lines, CellTiter-Glo viability, 72 h; series mostly up to 46 µM
# Summary of the method: as §1
# CASKI = experiment: Primary qHTS to identify gynecologic anti-cancer compounds using libraries of approved drugs and bioactive compounds (AID 1345084); conditions: Gynecologic cancer cell panel viability, ATPlite luminescence, 48 h; series mostly up to 57.5 µM; further: nearly all actives have a fitted effect of over 55% in size
# Summary of the method: (§2)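 Cell viability after 48 h drug treatment, ATPlite luminescence readout; five doses.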
# Es-2 = experiment: as above; conditions: Gynecologic cancer cell panel viability, ATPlite luminescence, 48 h; series mostly up to 57.5 µM
# Summary of the method: as §2
# HeLa = experiment: as above; conditions: Gynecologic cancer cell panel viability, ATPlite luminescence, 48 h; series mostly up to 57.5 µM
# Summary of the method: as §2
# OV90 = experiment: as above; conditions: Gynecologic cancer cell panel viability, ATPlite luminescence, 48 h; series mostly up to 57.5 µM
# Summary of the method: as §2
# CAOV3 = experiment: as above; conditions: Gynecologic cancer cell panel viability, ATPlite luminescence, 48 h; series mostly up to 57.5 µM
# Summary of the method: as §2
# C33A = experiment: as above; conditions: Gynecologic cancer cell panel viability, ATPlite luminescence, 48 h; series mostly up to 57.5 µM
# Summary of the method: as §2
# Hek293T = experiment: as above; conditions: Gynecologic cancer cell panel viability, ATPlite luminescence, 48 h, control line for the selectivity index; series mostly up to 57.5 µM
# Summary of the method: as §2
# JEG-3 = experiment: as above; conditions: Gynecologic cancer cell panel viability, ATPlite luminescence, 48 h; series mostly up to 57.5 µM
# Summary of the method: as §2
# Potency means the concentration at half of the fitted maximal effect.
SMILES,Potency (UISO),Potency (WaGa),Potency (CASKI),Potency (Es-2),Potency (HeLa),Potency (OV90),Potency (CAOV3),Potency (C33A),Potency (Hek293T),Potency (JEG-3)
CCCCCCCCCCCCCCCC[N+](C)(C)CC,0.668 µM (active),0.119 µM (active),8.91 µM (active),28.2 µM (active),28.2 µM (active),22.4 µM (active),,,,
CCCCCCC[N+](CC)(CC)CCCCc1ccc(Cl)cc1,4.73 µM (active),0.668 µM (active),10 µM (active),,,10 µM (active),11.2 µM (active),,,
Cc1ccc(C(=O)C(C)CN2CCCCC2)cc1 (centres undefined),inactive,,inactive,inactive,inactive,inactive,inactive,inactive,inactive,inactive
COc1cc(C=C2CCC/C(=C\c3ccc(O)c(OC)c3)C2=O)ccc1O,21.1 µM (active),5.31 µM (active),,inactive,,inactive,,,inactive,
Cc1cccn2c(=O)c(-c3nnn[nH]3)cnc12,inactive,inactive,inactive,inactive,inactive,inactive,,inactive,,inactive
CCCOC(C(=O)OC1CCN(C)CC1)(c1ccccc1)c1ccccc1,inactive,,inactive,inactive,inactive,,,inactive,inactive,inactive
COc1cccc2c1C(=O)c1c(O)c3c(c(O)c1C2=O)C[C@@](O)(C(=O)CO)C[C@@H]3O[C@H]1C[C@H](N)[C@H](O)[C@H](C)O1,0.75 µM (active),,2 µM (active),10 µM (active),22.4 µM (active),4.47 µM (active),2.51 µM (active),2.82 µM (active),7.94 µM (active),2.82 µM (active)
COc1cccc2c1C(=O)c1c(O)c3c(c(O)c1C2=O)C[C@@](O)(C(C)=O)C[C@@H]3O[C@H]1C[C@H](N)[C@H](O)[C@H](C)O1,0.211 µM (active),0.0237 µM (active),0.708 µM (active),0.708 µM (active),4.47 µM (active),1.26 µM (active),,0.631 µM (active),,
Cc1ccccc1C(=O)Nc1ccc(C(=O)N2CCCC(N(C)C)c3ccccc32)cc1 (centres undefined),inactive,inactive,,,,inactive,,inactive,,inactive
C[n+]1c2cc(N)ccc2cc2ccc(N)cc21 (tested in a mixture with another compound),2.99 µM (active),1.5 µM (active),,15.8 µM (active),8.91 µM (active),,,,10 µM (active),
Oc1ccc(Cl)cc1Sc1cc(Cl)ccc1O,18.8 µM (active),21.1 µM (active),inactive,,,inactive,inactive,,,
Cc1ccc(O)c2ncccc12,11.9 µM (active),,inactive,inactive,inactive,inactive,,inactive,inactive,inactive
CC(=O)OCC(=O)[C@@]1(O)[C@H](C)C[C@H]2[C@@H]3CCC4=CC(=O)C=C[C@]4(C)[C@@]3(F)[C@@H](O)C[C@@]21C,inactive,inactive,inactive,inactive,inactive,inactive,,inactive,inactive,inactive
O=S1(=O)c2cccc3cccc(c23)N1CCCN1CCN(c2ccc(F)cc2)CC1,inactive,,inactive,inactive,inactive,inactive,inactive,inactive,inactive,inactive
CCCCCCCCCCCCCCCC[N+](C)(C)CCN(Cc1ccc(OC)cc1)c1ncccn1,10.6 µM (active),16.8 µM (active),,,,,17.8 µM (active),,,
COc1cccc(CCc2ccccc2OCC(CN(C)C)OC(=O)CCC(=O)O)c1 (centres undefined),inactive,,inactive,inactive,inactive,,,inactive,inactive,inactive
O=C(COc1ccc(Cl)cc1)N1CCN(Cc2ccc3c(c2)OCO3)CC1,inactive,,inactive,inactive,inactive,inactive,inactive,inactive,inactive,inactive
NC(=NCCCCCCN=C(N)/N=C(\N)Nc1ccc(Cl)cc1)/N=C(\N)Nc1ccc(Cl)cc1,9.44 µM (active),8.41 µM (active),inactive,inactive,,,,,,inactive
C/C=C(/C(=C/C)c1ccc(O)cc1)c1ccc(O)cc1,inactive,,inactive,inactive,inactive,,inactive,inactive,inactive,inactive
COc1cc2c(cc1OC)C(=O)C(CC1CCN(Cc3ccccc3)CC1)C2 (centres undefined),inactive,,inactive,inactive,inactive,,,inactive,inactive,inactive
COc1cc2c(cc1OC)C(C(C(=O)N(CCc1ccc(OC)c(OC)c1OC)CCc1ccc(OC)c(OC)c1OC)c1ccccc1)=NCC2 (centres undefined),inactive,,inactive,inactive,inactive,inactive,inactive,inactive,inactive,inactive
CN(C)C(=S)SC(=S)N(C)C,1.19 µM (active),,inactive,inactive,inactive,7.94 µM (active),,15.8 µM (active),,inactive
Cc1cc(N)c2cc(NC(=O)Nc3ccc4nc(C)cc(N)c4c3)ccc2n1,inactive,,inactive,inactive,inactive,,inactive,inactive,inactive,inactive
CCCCCC=CCC=CCCCCCCCC(=O)OCC,inactive,,inactive,inactive,inactive,inactive,inactive,inactive,inactive,inactive
